Experimental data reported in PubChem BioAssay AID652054 (National Center for Advancing Translational Sciences (NCATS), 2013).
The campaign covered roughly 360,000 compounds. About 9,100 (2.5%) were called active. Roughly 4% stayed inconclusive and do not appear here. No stated cut-off is given here; in the data, active means max response below about -50%; inconclusive means no clear call, values can overlap the other calls; inactive means above that. For the sample, actives were picked, then their nearest neighbours and some compounds at random.

These molecules were tested against D(3) dopamine receptor (Homo sapiens) (UniProt P35462) (assay: qHTS of D3 Dopamine Receptor Antagonist: qHTS). Settings: D3R cells, DiscoveRx beta-arrestin luminescence, antagonist mode; active compounds read low.
How it was run: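 Cells plated overnight at 1500 cells/well, then exposed to library compounds with dopamine controls for 90 minutes at 37 degrees C. DiscoveRx reagent added for 30–60 minutes at room temperature; luminescence read, quantitative HTS format.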
On the % scale 0 is the no-effect control and ±100 the full control effect.

D(3) dopamine receptor (Homo sapiens), sequence (P35462 whole entry, looked up): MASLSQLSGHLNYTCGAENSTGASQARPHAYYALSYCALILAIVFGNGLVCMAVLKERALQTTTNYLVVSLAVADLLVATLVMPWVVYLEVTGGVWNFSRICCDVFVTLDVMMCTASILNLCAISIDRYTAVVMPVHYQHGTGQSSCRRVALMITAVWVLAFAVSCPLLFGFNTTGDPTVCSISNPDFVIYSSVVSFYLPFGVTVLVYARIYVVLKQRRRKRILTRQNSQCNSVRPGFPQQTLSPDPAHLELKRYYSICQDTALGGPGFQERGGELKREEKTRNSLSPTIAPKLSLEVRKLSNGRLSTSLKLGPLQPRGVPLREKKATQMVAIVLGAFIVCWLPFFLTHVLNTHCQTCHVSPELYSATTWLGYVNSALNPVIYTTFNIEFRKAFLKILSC

Q: With COC(=O)C1(C(=O)OC)C/C=C\CN(S(=O)(=O)c2ccccc2[N+](=O)[O-])CCC1 as the molecule, how does the max response, negative = inhibition read?
A: 25.7% (inactive)

Q: Which max response, negative = inhibition does the source give for O=C(C=CC(=O)Nc1ccc(F)cc1F)Nc1ccc(F)cc1F here?
A: 4.55% (inactive)

Q: For COC(=O)c1ccc2nc(C3CCCCC3)c(Cc3cccc(F)c3)n2c1, which max response, negative = inhibition is on record?
A: 10.5% (inactive)

Q: For CCCCNC(=O)C[C@@H]1C[C@@]2(C(=O)OCC)CCC=C2N(Cc2ccco2)C1=O, which max response, negative = inhibition is on record?
A: -17.5% (inactive)

Q: With COc1ccccc1N1CCN(Cc2ccc(OC)c3ccccc23)CC1 as the molecule, how does the max response, negative = inhibition read?
A: -67.7% (active)

Q: Which max response, negative = inhibition does the source give for COc1ccccc1N1CCN(CC(=O)NC(=O)NCc2ccco2)CC1 here?
A: -22.2% (inactive)

Q: For CCN(c1ccccc1)S(=O)(=O)c1cc(C(=O)NCc2ccccn2)ccc1C, which max response, negative = inhibition is on record?
A: 4.76% (inactive)

Q: How did the max response, negative = inhibition turn out when Cc1ccc(-c2nc(CS(=O)(=O)CC(=O)NCc3ccc4c(c3)OCO4)c(C)o2)cc1 was run?
A: -2.53% (inactive)

Q: For C#CCOCCOCCOCCNc1nc(N2CCN(C(=O)CCCCCCCCCCNC(=O)[C@H]([C@@H](C)CC)n3cc(CCCCN=C(N)N)nn3)CC2)nc(N2CCN(C(=O)CCCCCCCCCCNC(=O)[C@H](CO)n3cc(CCCSC)nn3)CC2)n1, which max response, negative = inhibition is on record?
A: -60.9% (active)

Q: For Cc1cn([C@H]2C[C@H](O)[C@@H](/C=C/C(=O)NCCCc3ccccc3)O2)c(=O)[nH]c1=O, which max response, negative = inhibition is on record?
A: 0% (inactive)

Q: Which max response, negative = inhibition does the source give for COCCCNC(=O)c1cccc2c(-c3ccc(O)c(OC)c3)coc12 here?
A: 0.229% (inactive)

Q: How did the max response, negative = inhibition turn out when CCCNC(=O)c1cc(C2CCCN(C(=O)c3ccc4c(c3)CCO4)C2)on1 (stereo unspecified) was run?
A: 3.62% (inactive)

Q: Which max response, negative = inhibition does the source give for CCN(CC)CCCNC(=O)c1cc2c(=O)[nH]c3ccc(C)cc3c2s1 here?
A: -89.2% (active)

Q: For C[C@@H]1CN([C@H](C)CO)S(=O)(=O)c2ccc(C#CC3CCCCC3)cc2O[C@H]1CN(C)C(=O)Cc1ccncc1, which max response, negative = inhibition is on record?
A: -18.9% (inactive)

Q: How did the max response, negative = inhibition turn out when O=C(c1cc(S(=O)(=O)N2CCOCC2)ccc1Cl)N1CCOCC1 was run?
A: -16% (inactive)

Q: With CN(c1ccccc1)S(=O)(=O)c1ccc(C(=O)NCc2cccnc2)cc1 as the molecule, how does the max response, negative = inhibition read?
A: -14.9% (inactive)

Q: O=C(COc1ccc(Cl)cc1[N+](=O)[O-])N1CCCCC1 was tested. Which max response, negative = inhibition did it give?
A: -5.15% (inactive)

Q: For CC(=O)c1nn(-c2ccccc2)c(=Nc2ccccc2)cc1C, which max response, negative = inhibition is on record?
A: 18.5% (inactive)

Q: Which max response, negative = inhibition does the source give for Nc1ccccc1-c1nc2ccncc2[nH]1 here?
A: -1.55% (inactive)

Q: For Cc1ccc(CC2(C)C(=O)Nc3ccc(OC(F)(F)F)cc32)cc1 (stereo unspecified), which max response, negative = inhibition is on record?
A: 0.0703% (inactive)

Q: For Nc1ncnc2c1ncn2[C@@H]1O[C@H](C(=O)N2CCSC2)[C@@H](O)[C@H]1O, which max response, negative = inhibition is on record?
A: -26.3% (inactive)

Q: How did the max response, negative = inhibition turn out when Cc1c(C(=O)NCc2ccc(C#N)cc2)sc(=O)n1Cc1ccc(C(=O)N(C)C)cc1 was run?
A: 16.1% (inactive)

Q: With COc1ccc([C@H]2CC(=O)C=C(/C=C/c3ccc(Cl)cc3)C2)cc1 as the molecule, how does the max response, negative = inhibition read?
A: -56.6% (active)

Q: COc1ccc(C[C@H]2CN3C(=NC[C@H]3C)N2CCNC(=O)CCC2CCCCC2)cc1 was tested. Which max response, negative = inhibition did it give?
A: -71.7% (active)

Q: CCc1nc2ccc(C(=O)NCc3ccc(OC)cc3)cn2c1N(CC)Cc1cccc(Br)c1 was tested. Which max response, negative = inhibition did it give?
A: 0% (inactive)

Q: How did the max response, negative = inhibition turn out when O=C(NCc1ccccc1)C(c1ccc(F)cc1)N1CCN(C(=O)C2CCCO2)CC1 (stereo unspecified) was run?
A: 29.8% (inactive)

Q: Which max response, negative = inhibition does the source give for Cc1[nH]c2ccccc2c1C(=O)CN1CC(C)CC(C)C1 (stereo unspecified) here?
A: -3.3% (inactive)

Q: With COc1ccc(CC(=O)NCC(=O)N/N=C/c2cc(Br)ccc2OC)cc1 as the molecule, how does the max response, negative = inhibition read?
A: 20.7% (inactive)

Q: Which max response, negative = inhibition does the source give for CN(C)c1ccc(/C=N/Nc2cc(N3CCOCC3)nc(N3CCOCC3)n2)cc1 here?
A: -13.4% (inactive)

Q: Cc1cccc(-c2cnc(C(O)c3cc(C)cc(C)c3)[nH]2)c1 (stereo unspecified) was tested. Which max response, negative = inhibition did it give?
A: 0% (inactive)

Q: O=C(Nc1ccc(CSc2ccccc2)cc1)c1ccc(CN2CCOCC2)cc1 was tested. Which max response, negative = inhibition did it give?
A: 2.28% (inactive)

Q: With O=C1[C@H]2[C@@H](c3ccc(C(F)(F)F)cc3)N[C@]3(CCCN(Cc4ccc(Br)cc4)C3=O)[C@H]2C(=O)N1Cc1ccccc1 as the molecule, how does the max response, negative = inhibition read?
A: 29.8% (inactive)

Q: How did the max response, negative = inhibition turn out when COc1ccc(C(=O)NCCNc2ccc([N+](=O)[O-])cn2)cc1 was run?
A: -27.5% (inactive)

Q: With C[C@@H]1CN([C@@H](C)CO)C(=O)CCCn2nncc2CO[C@H]1CN(C)C(=O)Nc1ccc(C(F)(F)F)cc1 as the molecule, how does the max response, negative = inhibition read?
A: -16.1% (inactive)

Q: COc1ccccc1C1=CC(=O)C[C@H](c2ccc(F)cc2)C1 was tested. Which max response, negative = inhibition did it give?
A: -18.2% (inactive)

Q: For CCCCCNC(=O)C(c1ccc(OC)cc1)n1c(=O)c(-c2ccccc2)nc2ccccc21 (stereo unspecified), which max response, negative = inhibition is on record?
A: 3.45% (inactive)

Q: Which max response, negative = inhibition does the source give for O=C(Nc1cccc(Cc2ccccc2)c1)Nc1ccc2nc([C@@H]3O[C@H](CO)[C@@H](O)[C@H](O)[C@H]3O)[nH]c2c1 here?
A: 32.8% (inactive)

Q: How did the max response, negative = inhibition turn out when COc1ccc(OC)c(NC(=O)C2CCCN2S(=O)(=O)c2ccc3c(c2)CC(C)N3C(C)=O)c1 (stereo unspecified) was run?
A: -11.1% (inactive)

Q: With COc1ccc(OC)c(NC(=O)CC(Cc2ccccc2OC)C(=O)O)c1 (stereo unspecified) as the molecule, how does the max response, negative = inhibition read?
A: 2.31% (inactive)

Q: How did the max response, negative = inhibition turn out when O=C(CN1CCN(S(=O)(=O)c2ccc(F)cc2)CC1)Nc1ccccc1F was run?
A: 0% (inactive)

Q: For CCCc1c(C)nc2scc(-c3ccc(Cl)cc3)n2c1=O, which max response, negative = inhibition is on record?
A: 3.72% (inactive)

Q: For O=C(NCCCN1CCN(c2ccccc2F)CC1)C1CCC(=O)N1C1CCCCC1 (stereo unspecified), which max response, negative = inhibition is on record?
A: -78% (active)

Q: With COc1cccc(-c2nc(CS(=O)(=O)CC(=O)NCCc3ccc(OC)c(OC)c3)c(C)o2)c1 as the molecule, how does the max response, negative = inhibition read?
A: 1.08% (inactive)

Q: How did the max response, negative = inhibition turn out when CCOC(=O)C1CCCN(C(=O)c2cc(-c3cccs3)oc2C)CC1 (stereo unspecified) was run?
A: 11% (inactive)

Q: Which max response, negative = inhibition does the source give for C=CCC[C@H](CCCCC)OC(=O)/C=C/[C@H](O)[C@@H](O)C[C@@H](O)CC=C here?
A: -8.69% (inactive)

Q: How did the max response, negative = inhibition turn out when O=C1CCC(C(=O)OCC(=O)Nc2ccc(OC(F)F)cc2)=NN1 was run?
A: 12.8% (inactive)

Q: How did the max response, negative = inhibition turn out when CC(C)C[C@H]1CN([C@@H](Cc2ccccc2)CN2CCC[C@@H]2CN2C(=O)C(=O)NC[C@@H]2Cc2ccc(O)cc2)C(=O)C(=O)N1CCc1ccccc1 was run?
A: 7.71% (inactive)

Q: How did the max response, negative = inhibition turn out when CCCCN(C)CCC(=O)Nc1ccc(Cl)cc1 was run?
A: -52.6% (active)

Q: For Clc1ccc(-n2nnnc2CN2CCCCC2)cc1Cl, which max response, negative = inhibition is on record?
A: -19.7% (inactive)

Q: CCC1Nc2ncnc(N3CCN(c4ccccc4)CC3)c2N(Cc2ccc(Cl)cc2)C1=O (stereo unspecified) was tested. Which max response, negative = inhibition did it give?
A: -73.8% (active)

Q: Cc1ccc(-c2nc3c(C)cc(Br)cn3c2Cc2ccccc2)cc1 was tested. Which max response, negative = inhibition did it give?
A: -0.352% (inactive)

Q: For COc1cccc(-c2cnc3c(NC(C)=O)cc(-c4cc(F)ccc4OC)cn23)c1, which max response, negative = inhibition is on record?
A: -14.2% (inactive)

Q: Cc1cccc(-c2cnc(C(O)c3ccc4ccccc4c3)[nH]2)c1 (stereo unspecified) was tested. Which max response, negative = inhibition did it give?
A: -81.3% (active)

Q: CN(CC(=O)NC(=O)Nc1ccccc1F)Cc1ccccc1 was tested. Which max response, negative = inhibition did it give?
A: -19.2% (inactive)

Q: With O=[N+]([O-])c1ccc(N2CCN(CC(O)COc3ccccc3)CC2)cc1 (stereo unspecified) as the molecule, how does the max response, negative = inhibition read?
A: -27.1% (inactive)

Q: For Cc1cc(=O)[nH]c(SCC(N)=O)c1C#N, which max response, negative = inhibition is on record?
A: -50.3% (active)
